Only some compounds are listed: those with a hit (about 11% of all), similar ones and a draw of the others.
ALDH1A1 inh = qHTS Assay for Inhibitors of Aldehyde Dehydrogenase 1 (ALDH1A1) | Aldehyde dehydrogenase 1A1 (Homo sapiens), P00352 | Purified ALDH1A1, NADH fluorescence, propionaldehyde substrate | 220,000 compounds, 7.3% hits | Potency, µM (top dose mostly 75.3 µM), for inactives: top-dose activity, negative = inhibition, most hits filed as inhibitors;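 further: potency means the concentration at half of the fitted maximal effect; plate controls were no enzyme wells and a reference inhibitor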
PNC inhibitor = High Content Assay for Compounds that inhibit the Assembly of the Perinucleolar Compartment; PC3M PTB-GFP, PNC prevalence imaging, 16 h; hits give low values; activity change (PNC), negative = inhibition, % at 10 µM; 140,000 compounds, 3.1% hits;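 active means readout at or below -70, meaning at least 70% loss of cells showing the perinucleolar compartment, a nuclear body marking cancer cells; inconclusive means readout between -30 and a set limit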;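 further: plate controls were DMSO wells for no effect and camptothecin positive control wells for full effect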
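Compounds are pinned in duplicate onto adhered PC3M cells stably expressing GFP-tagged PTB and incubated 16 h at 37 C. Cells are then fixed, nuclei stained with Hoechst, and PNC-positive cells counted.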
IMPase cell inh = qHTS Assay for Identifying the Cell-Membrane Permeable IMPase Inhibitors; Inositol monophosphatase 1 (Rattus norvegicus), P97697; CHO-M1 cells, IP1 accumulation, HTRF TR-FRET ratio; inhibition (IP1 accumulation), % at 46.1 µM; 120,000 tested, under 10 active; active means well fitted curve in the direction sought with a large enough effect in the signal ratio, not every such curve was filed as active; inconclusive means small, poorly fitted or top-dose-only effect, or a change in a side signal; inactive means no such curve, though single readings can be large or run the other way; the % refers to the signal ratio;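 further: cells stimulated with carbachol in lithium chloride buffer; plate controls were DMSO basal wells for no effect and reference inhibitor wells for full effect; higher means more IMPase inhibition seen as more IP1 and lower FRET ratio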
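Cellular IMPase inhibition is scored as a rise in cytosolic IP1, detected by competitive TR-FRET between d2-labelled IP1 and a europium anti-IP1 antibody. M1-expressing CHO cells were stimulated with carbachol for 30 min at 37C, with lithium (50 mM LiCl) present in the buffer.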
IMPase Li inh = qHTS Assay for Identifying the Cell-Membrane Permeable IMPase Inhibitors: Potentiation with Lithium; CHO-M1 cells, IP1 TR-FRET (IP-One), carbachol + lithium; Potency, µM (highest dose often 59.4 µM), for inactives: top-dose activity, negative = IMPase inhibition, hits mostly inhibitors; 210,000 compounds, 0.35% hits; active means well fitted curve in the direction sought with a large enough effect; inconclusive means small, poorly fitted or top-dose-only effect, or another doubt; inactive means no such curve, though single readings can be large; an effect the other way counts as inactive or inconclusive;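 further: IP1 builds up when IMPase is blocked and the TR-FRET signal falls; potency means the concentration at half of the fitted maximal effect; plate controls were basal vehicle for no effect and high inhibitor control for full effect; nearly all actives have a fitted effect of over 50% in size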
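CHO cells stably expressing M1 receptor (2000/well) were cultured 16–30 h, then exposed to compounds with a small lithium addition for 30 min at 37C. IP1 was measured by TR-FRET competition; AC50 from Hill fits.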
ALOX12 inhib = qHTS Assay for Inhibitors of 12-hLO (12-human lipoxygenase) | Polyunsaturated fatty acid lipoxygenase ALOX12 (Homo sapiens), P18054 | purified 12-hLO, xylenol orange hydroperoxide absorbance | Potency, µM (doses to about 57.1 µM), for the others: at the top dose activity change, negative = inhibition, most hits filed as inhibitors | 150,000 compounds, 0.12% hits; active means well fitted curve in the direction sought with a large enough effect; inconclusive means small, poorly fitted or top-dose-only effect, or another doubt; inactive means no such curve, though single readings can be large; an effect the other way counts as inactive or inconclusive; further: potency means the concentration at half of the fitted maximal effect; nearly all actives have a fitted effect of over 55% in size
Target sequence (P18054 whole entry, looked up): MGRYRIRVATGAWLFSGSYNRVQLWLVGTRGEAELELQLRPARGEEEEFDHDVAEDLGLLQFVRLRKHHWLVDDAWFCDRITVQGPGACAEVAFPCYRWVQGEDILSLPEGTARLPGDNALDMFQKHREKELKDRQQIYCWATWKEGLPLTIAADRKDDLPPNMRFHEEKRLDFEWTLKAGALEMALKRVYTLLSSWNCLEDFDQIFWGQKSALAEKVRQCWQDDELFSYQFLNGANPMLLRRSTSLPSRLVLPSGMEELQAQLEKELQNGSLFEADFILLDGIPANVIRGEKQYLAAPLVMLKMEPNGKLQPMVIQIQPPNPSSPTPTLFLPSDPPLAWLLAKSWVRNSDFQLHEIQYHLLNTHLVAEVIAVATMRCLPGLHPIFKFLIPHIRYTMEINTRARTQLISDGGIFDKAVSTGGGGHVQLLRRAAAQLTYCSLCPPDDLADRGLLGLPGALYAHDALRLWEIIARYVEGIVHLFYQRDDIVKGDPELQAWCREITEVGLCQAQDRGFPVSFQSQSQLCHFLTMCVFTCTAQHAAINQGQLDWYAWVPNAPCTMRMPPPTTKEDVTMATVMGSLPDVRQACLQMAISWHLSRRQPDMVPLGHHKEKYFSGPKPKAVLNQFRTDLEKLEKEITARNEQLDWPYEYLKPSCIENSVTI
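Purified human 12hLO (150 nM), preincubated 15 min with compound, then 40 uM arachidonic acid for 30 min, room temperature, Hepes pH 7.0 with 0.01% Triton X-100. Hydroperoxide detected by ferrous iron/xylenol orange; 573/405 nm absorbance ratio gives reaction progress.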
HPGD inh = qHTS Assay for Inhibitors of HPGD (15-Hydroxyprostaglandin Dehydrogenase). 150,000 compounds, 4.3% hits. 15-hydroxyprostaglandin dehydrogenase [NAD(+)] (Homo sapiens), P15428. purified HPGD, NADH fluorescence kinetic, PGE2 substrate. Potency, µM, without a hit: at the top dose activity change, negative = inhibition, usual class: inhibitors; further: potency means the concentration at half of the fitted maximal effect
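20 nM HPGD preincubated 15 min at room temperature with compound in 50 mM Tris-HCl pH 8, 0.01% Tween 20. Started with 1 mM NAD+ and 30 uM prostaglandin E2; NADH fluorescence (360/450 nm) read 5 times over 30-s intervals, last minus first.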
* = called active by the depositor; [ ] = another dose, or the depositor's remark. Unless noted, the call rests on the fitted dose curve; in most records, active means well fitted inhibition curve with a large enough effect (not every such curve was filed as active); inconclusive means small, poorly fitted or top-dose-only effect, or another doubt; inactive means no such curve, though single readings can be large or run the other way. Unless noted, on the % scale 0 is the no-effect control and ±100 the full control effect.

How did COc1ccccc1N1CCN(CCCCN2C(=O)c3ccccc3C2=O)CC1 do in these assays?
ALDH1A1 inh: 13µM*; IMPase cell inh: 0; IMPase Li inh: 19%; ALOX12 inhib: inconclusive; HPGD inh: -25%

What do the screens show for `CCCN1C(=O)/C(=C\C=C2/C=CN(CC)c3ccccc32)SC1=S`?
ALDH1A1 inh: 5µM*; PNC inhibitor: -30; IMPase cell inh: 10; IMPase Li inh: 98%; ALOX12 inhib: -1%; HPGD inh: -15%

What do the screens show for `CCC(CO)Nc1ccc(-c2nn(C)c(=O)c3ccccc23)cc1[N+](=O)[O-]` (stereo not given)?
ALDH1A1 inh: 1.4µM*; IMPase Li inh: 5%

Results for CO[C@H]1COC(=O)C/C=C\[C@@H](C)COC(=O)[C@H]2CCCN2C(=O)C/C=C\[C@H]1C ?
ALDH1A1 inh: 8%[13.5 µM]

Results for COc1ccc(CNC(=O)CN(Cc2ccc(Cl)cc2)S(=O)(=O)c2ccccc2)cc1 ?
ALDH1A1 inh: 2.2µM*; PNC inhibitor: inconclusive; IMPase cell inh: 5; IMPase Li inh: 23%[38.3 µM]; ALOX12 inhib: 1%; HPGD inh: 3%

How did CCOC(=O)c1nn(-c2ccc(OC)cc2)c(=O)c2c(N)scc12 do in these assays?
ALDH1A1 inh: 8.9µM*; PNC inhibitor: inconclusive; IMPase cell inh: -12[1.84 µM]; IMPase Li inh: 23%[38.3 µM]; ALOX12 inhib: -21%; HPGD inh: -26%

Results for O=C1c2ccccc2-c2nnc(-c3ccc(F)cc3)cc21 ?
ALDH1A1 inh: -6%; IMPase Li inh: 2%

Results for C=CCN(c1ccc(C(=O)Nc2ccc(C)c(C)c2)cc1)S(C)(=O)=O ?
ALDH1A1 inh: 1%; PNC inhibitor: -24; IMPase Li inh: -5%; ALOX12 inhib: -1%; HPGD inh: -3%

Results for O=C(NCC1CCCO1)c1cccc(F)c1 (stereo not given) ?
ALDH1A1 inh: 5%; PNC inhibitor: -20; IMPase cell inh: -3; IMPase Li inh: -6%[38.3 µM]; ALOX12 inhib: -3%; HPGD inh: 22µM*

What do the screens show for `O=C1[C@@H]2C=CC=CC2=NC(=S)N1CCN1CCC(=C(c2ccc(F)cc2)c2ccc(F)cc2)CC1`?
IMPase cell inh: 3; ALOX12 inhib: -5%

Results for O=C(CCN1C(=O)C2C3CCC(C3)C2C1=O)Nc1ccc(Br)cc1 (stereo not given) ?
ALDH1A1 inh: inconclusive; PNC inhibitor: inconclusive; IMPase Li inh: -6%; ALOX12 inhib: -4%; HPGD inh: -9%

What do the screens show for `CCc1cc2ccc(C)cc2nc1SCC(=O)Nc1cc(C)on1`?
ALDH1A1 inh: 25µM*; IMPase Li inh: -3%

How did CSc1ccccc1-c1n[nH]c(=S)o1 do in these assays?
ALDH1A1 inh: 22µM*; IMPase Li inh: 10µM*

What do the screens show for `O=C(CC1C(=O)CCCC1=O)c1ccccc1`?
ALDH1A1 inh: 8.9µM*; IMPase Li inh: 11%

Results for O=C(c1ccc(S(=O)(=O)c2ccccc2)cc1)N1CCc2ccccc2C1 ?
ALDH1A1 inh: -15%; PNC inhibitor: -27; IMPase Li inh: 26%; ALOX12 inhib: -6%; HPGD inh: 18µM*

What do the screens show for `Cc1ccc(-c2nc(CSCC(=O)N3CCOCC3)c(C)o2)cc1`?
ALDH1A1 inh: inconclusive; PNC inhibitor: 16; IMPase cell inh: -14; IMPase Li inh: 2%[38.3 µM]; ALOX12 inhib: 1%; HPGD inh: -16%

Results for O=C(CN(CC1CCCO1)S(=O)(=O)c1ccc(S(=O)(=O)NCC2CCCO2)cc1)Nc1ccccc1 (stereo not given) ?
ALDH1A1 inh: -4%; PNC inhibitor: inconclusive; IMPase cell inh: 6; IMPase Li inh: -6%[38.3 µM]; ALOX12 inhib: -3%; HPGD inh: 3%

Results for COc1ccc(NC(=O)C2CC(=O)n3cnnc3S2)cc1 (stereo not given) ?
ALDH1A1 inh: 0.71µM*; PNC inhibitor: inconclusive; IMPase cell inh: -2; IMPase Li inh: 23%[38.3 µM]; ALOX12 inhib: -4%; HPGD inh: 18µM*

Results for NCC[C@H](N)C(=O)O ?
ALDH1A1 inh: 9%[13.5 µM]; IMPase Li inh: 6%; ALOX12 inhib: -11%[11.4 µM]; HPGD inh: 4%

How did N#CCC(=O)Nc1ncn(Cc2ccccc2Cl)n1 do in these assays?
ALDH1A1 inh: inconclusive; PNC inhibitor: -81*; IMPase cell inh: 11; IMPase Li inh: -3%; ALOX12 inhib: -2%; HPGD inh: -3%

Results for Cc1noc(NS(=O)(=O)c2cccc3c(N(C)C)cccc23)c1C ?
ALDH1A1 inh: -14%; IMPase cell inh: -5; IMPase Li inh: -12%; ALOX12 inhib: -1%; HPGD inh: inconclusive

What do the screens show for `Fc1ccc(-c2nnc(CN3CCN(c4ccccn4)CC3)o2)cc1`?
IMPase cell inh: 9

How did COCCNc1ncnc2ccc(-c3ccoc3)cc12 do in these assays?
ALDH1A1 inh: inconclusive; IMPase Li inh: -15%

Results for COc1ccc(OCc2nc(N)nc(Nc3ccccc3)n2)cc1 ?
ALDH1A1 inh: inconclusive; PNC inhibitor: inconclusive; IMPase cell inh: -7; IMPase Li inh: 3%; ALOX12 inhib: 4%; HPGD inh: -5%

What do the screens show for `Cc1cc(C)cc(C(=O)Nc2ccc3[nH]c(=O)[nH]c3c2)c1`?
ALDH1A1 inh: -4%; IMPase Li inh: -12%

Results for COC(=O)c1ccc(Cn2nc(C)c(Cl)c2C)o1 ?
ALDH1A1 inh: 28µM*; PNC inhibitor: 11; IMPase cell inh: 9; IMPase Li inh: 12%[38.3 µM]; ALOX12 inhib: 0%; HPGD inh: -16%
